Only some compounds are listed: those with a hit (about 12% of all), similar ones and a draw of the others.
L3MBTL1 block = blocks human L3MBTL1; Potency, µM (series often up to 57.1 µM), usual class: inhibitors; 230,000 compounds, 0.66% hits; AlphaScreen L3MBTL1–H3K9me1 peptide binding; Q9Y468; note: nearly all actives have a fitted effect of over 60% in size
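L3MBTL1 50 nM + b-AHA-H3(1-15)K9me1 75 nM, 30 min RT; compound added, 30 min RT; streptavidin donor/Ni-chelate acceptor beads 10 ug/mL each final, 30 min RT dark; AlphaScreen read.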
BAZ2B block = inhibitors of human BAZ2B bromodomain; Q9UIF8; AlphaScreen BAZ2B-H3K14Ac peptide displacement; Potency, µM (doses to about 114 µM), actives largely listed as inhibitors; 360,000 compounds, 4.4% hits; AID 504333; note: nearly all actives have a fitted effect of over 60% in size
Target sequence (Q9UIF8 whole entry, looked up): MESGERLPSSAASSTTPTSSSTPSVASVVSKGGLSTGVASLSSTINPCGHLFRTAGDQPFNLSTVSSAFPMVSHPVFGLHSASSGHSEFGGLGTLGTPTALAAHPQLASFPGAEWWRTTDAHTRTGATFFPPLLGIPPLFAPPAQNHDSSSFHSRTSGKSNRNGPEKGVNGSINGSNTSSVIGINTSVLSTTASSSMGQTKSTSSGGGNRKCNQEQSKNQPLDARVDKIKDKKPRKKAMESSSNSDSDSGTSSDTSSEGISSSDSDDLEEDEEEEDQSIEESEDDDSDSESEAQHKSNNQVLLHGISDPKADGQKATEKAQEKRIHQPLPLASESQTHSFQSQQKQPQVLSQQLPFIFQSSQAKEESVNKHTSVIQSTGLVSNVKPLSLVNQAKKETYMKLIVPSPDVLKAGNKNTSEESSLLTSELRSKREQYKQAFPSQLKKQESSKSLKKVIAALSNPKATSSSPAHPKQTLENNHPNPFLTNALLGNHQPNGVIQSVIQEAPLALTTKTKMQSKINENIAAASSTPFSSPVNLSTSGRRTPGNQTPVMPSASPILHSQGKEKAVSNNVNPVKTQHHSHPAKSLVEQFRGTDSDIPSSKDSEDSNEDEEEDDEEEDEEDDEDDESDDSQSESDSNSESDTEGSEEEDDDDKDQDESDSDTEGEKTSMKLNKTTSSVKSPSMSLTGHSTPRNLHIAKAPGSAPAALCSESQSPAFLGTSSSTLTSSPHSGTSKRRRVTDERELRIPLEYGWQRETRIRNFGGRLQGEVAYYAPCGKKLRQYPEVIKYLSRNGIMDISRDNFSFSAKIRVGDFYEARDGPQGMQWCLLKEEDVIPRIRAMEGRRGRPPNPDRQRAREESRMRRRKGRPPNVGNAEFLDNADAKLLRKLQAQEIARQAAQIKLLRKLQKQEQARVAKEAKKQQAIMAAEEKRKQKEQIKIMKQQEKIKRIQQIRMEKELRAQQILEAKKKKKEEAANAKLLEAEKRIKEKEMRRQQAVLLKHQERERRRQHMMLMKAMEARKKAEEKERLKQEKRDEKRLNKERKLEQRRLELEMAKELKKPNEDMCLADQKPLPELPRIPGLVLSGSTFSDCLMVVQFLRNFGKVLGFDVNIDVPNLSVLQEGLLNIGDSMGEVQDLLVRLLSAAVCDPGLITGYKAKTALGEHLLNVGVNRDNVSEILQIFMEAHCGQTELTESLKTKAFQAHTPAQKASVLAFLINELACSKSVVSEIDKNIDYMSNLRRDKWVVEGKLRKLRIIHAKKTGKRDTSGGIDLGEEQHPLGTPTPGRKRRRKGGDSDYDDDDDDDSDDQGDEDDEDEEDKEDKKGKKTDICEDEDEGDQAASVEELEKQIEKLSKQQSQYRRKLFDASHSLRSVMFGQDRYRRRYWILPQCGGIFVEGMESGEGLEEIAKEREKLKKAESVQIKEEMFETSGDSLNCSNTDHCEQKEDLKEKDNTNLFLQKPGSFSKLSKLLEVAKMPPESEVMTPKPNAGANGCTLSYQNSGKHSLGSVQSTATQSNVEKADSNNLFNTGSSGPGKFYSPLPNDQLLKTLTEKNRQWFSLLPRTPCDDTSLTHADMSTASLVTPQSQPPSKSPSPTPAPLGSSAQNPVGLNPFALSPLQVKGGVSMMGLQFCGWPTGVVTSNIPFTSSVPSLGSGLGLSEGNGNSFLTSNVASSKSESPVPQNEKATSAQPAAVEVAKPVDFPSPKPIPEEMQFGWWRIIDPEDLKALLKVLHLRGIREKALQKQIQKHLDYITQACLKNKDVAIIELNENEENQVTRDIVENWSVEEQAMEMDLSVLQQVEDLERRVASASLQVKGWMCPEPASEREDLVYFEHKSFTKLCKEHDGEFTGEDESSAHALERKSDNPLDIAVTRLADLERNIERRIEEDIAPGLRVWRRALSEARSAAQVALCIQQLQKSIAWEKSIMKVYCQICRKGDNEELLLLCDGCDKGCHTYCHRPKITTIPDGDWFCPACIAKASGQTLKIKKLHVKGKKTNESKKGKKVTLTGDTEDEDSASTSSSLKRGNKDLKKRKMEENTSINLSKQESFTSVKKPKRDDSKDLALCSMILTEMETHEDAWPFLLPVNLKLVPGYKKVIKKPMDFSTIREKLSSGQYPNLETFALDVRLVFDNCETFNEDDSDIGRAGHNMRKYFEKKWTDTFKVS
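AlphaScreen luminescence quantifies BAZ2B engagement of H3K14Ac peptide; the protein and biotinylated peptide are both at 50 nM final, buffer PBS pH 7.4 with 0.01% Tween-20, all steps at room temperature.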
Sfp PPTase inh = inhibitors of Bacillus subtilis Sfp phosphopantetheinyl transferase. Q9F4F7. Biochemical Sfp PPTase activity, qHTS. Potency, µM, hits mostly inhibitors. 310,000 compounds, 3.5% hits. AID 1490;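 note: the enzyme is Sfp with the accession as filed and its product quenches rhodamine fluorescence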
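With Hepes-Na pH 7.6 buffer containing 10 mM MgCl2, Sfp (15 nM) modified BHQ-2-YbbR (12.5 uM) using rhodamine-CoA (5 uM). Two reads 30 minutes apart at 525/598 nm yielded each well's rate.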
JMJD2A Tudor = inhibitors of human JMJD2A Tudor domain. O75164. AlphaScreen JMJD2A-Tudor / H3K4me3 peptide binding. Potency, µM (titrated, usually from 114 µM), hits mostly inhibitors. 390,000 compounds, 4.4% hits. AID 504339; note: nearly all actives have a fitted effect of over 50% in size
G9a block = inhibitors of human histone lysine methyltransferase G9a | Q96KQ7 | G9a H3K9 monomethylation, AlphaScreen, 2 h | Potency, µM (highest dose often 102 µM), actives largely listed as inhibitors | 350,000 compounds, 8.8% hits; note: nearly all actives have a fitted effect of over 75% in size
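Readings reflect AlphaScreen signal from monomethyl-H3K9 antibody detection. HMT at 20 nM; substrate b-H3K9 500 nM; cofactor SAM 20 uM; 2 h RT reaction; compounds tested as titrations in qHTS with 15 min preincubation.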
HP1b chromo inh = HP1-beta chromodomain-methylated histone interaction inhibition; P83916; AlphaScreen HP1-beta / biotin-H3K9me3 peptide binding; Potency, µM (titrated, usually from 114 µM), actives largely listed as inhibitors; AID 540317; 390,000 compounds, 0.56% hits; note: nearly all actives have a fitted effect of over 70% in size
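HP1-beta protein (50 nM final) preincubated 30 min at room temperature with biotinylated H3(1-18)K9me3 peptide (50 nM) in PBS pH 7.4, 0.01% Tween-20, then compound added for 30 min. AlphaScreen streptavidin donor/nickel chelate acceptor beads (10 ug/mL final), 30 min dark, luminescence read.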
Large screens that a line does not name were inactive. Calls come from the whole dose curve; as a rule, active = well fitted curve in the direction sought with a large enough effect; inconclusive = small, poorly fitted or top-dose-only effect, or another doubt; inactive = no such curve, though single readings can be large; an effect the other way counts as inactive or inconclusive.

CCn1cc(S(=O)(=O)c2ccc(C)cc2C)c(=O)c2cc(F)c(N3CCCC3)cc21	none (no result: L3MBTL1 block, Sfp PPTase inh)
Cc1cc(C)n(-c2nc3ccccc3nc2N2CCN(c3cccc(C)c3C)CC2)n1	none (no result: L3MBTL1 block, Sfp PPTase inh)
Cc1ccc(-c2cc(-c3n[nH]c(=S)o3)c3ccccc3n2)cc1	BAZ2B block inconclusive, JMJD2A Tudor inconclusive, G9a block inconclusive
CCCc1nn2c(=O)cc(CSCC(=O)Nc3nnc(CC)s3)nc2s1	none (no result: L3MBTL1 block)
O=C(CCn1c(=O)c2sccc2n(CC(=O)Nc2ccccc2)c1=O)NCc1ccccc1Cl	none (no result: L3MBTL1 block, Sfp PPTase inh)
Cc1c(C(=O)N2CCC(C)CC2)c(S(=O)(=O)Nc2cccc(C(F)(F)F)c2)c(C)n1C	none (no result: L3MBTL1 block, Sfp PPTase inh)
CCOC(=O)CSc1nnc(CNc2cccc(Cl)c2)n1-c1ccccc1	none (no result: L3MBTL1 block)
Cc1nccn1CCCNC(=O)CC1C(=O)NCCN1Cc1ccccc1C(F)(F)F (configuration not stated)	G9a block inconclusive
CCc1nnc(NC(=O)CSc2nnc(CSc3nc(C)cc(C)n3)o2)s1	Sfp PPTase inh 50µM, G9a block 40µM
COc1ccc(CCCc2nnc(SCC(=O)Nc3nccs3)n2C)cc1C	none
Cc1nn(-c2ccccc2)c(-n2cccc2)c1C(=O)NCCCN1CCN(c2ccccc2F)CC1	JMJD2A Tudor inconclusive (no result: L3MBTL1 block, Sfp PPTase inh)
Cc1ccc(N/N=C/c2c(C)c(C#N)c(=O)n(C)c2O)cc1C	BAZ2B block 56µM, Sfp PPTase inh 13µM, JMJD2A Tudor 11µM, G9a block 0.79µM
Cc1nc(Cl)cc(N/N=C/c2ccc(O)cc2O)n1	BAZ2B block 35.5µM, JMJD2A Tudor inconclusive, G9a block inconclusive
O=C(NC1CCCC1)c1cc(S(=O)(=O)N2CCOCC2)c(Cl)cc1Cl	none
COc1cc(NC(=S)Nc2ncccc2C)cc(OC)c1OC	BAZ2B block inconclusive, Sfp PPTase inh 50µM, G9a block 10µM
O=C(NCCCN1CCN(c2ccccc2F)CC1)c1sc2ncccc2c1-n1cccc1	BAZ2B block inconclusive, JMJD2A Tudor inconclusive (no result: L3MBTL1 block, Sfp PPTase inh)
Cc1ccc(NC(=O)N2CCN3CCCCC3C2)cc1F (configuration not stated)	none (no result: L3MBTL1 block, Sfp PPTase inh)
c1ccc(C2=NNC(=NC3CC3)SC2)cc1	Sfp PPTase inh 45µM, G9a block inconclusive
CCCN(CCC)CCCNC(=O)c1sc2nc3n(c(=O)c2c1C)CCC3	none (no result: L3MBTL1 block, Sfp PPTase inh)
CCOc1cc(/C=N/N2C(=O)NC3(CCCCC3)C2=O)cc(Br)c1O	G9a block inconclusive (no result: BAZ2B block)
Cc1sc2nc3ccc(N4CCCC4)nn3c(=O)c2c1C	Sfp PPTase inh 25µM, G9a block 35µM
O=C(CSc1ccsc1[N+](=O)[O-])N1CCN(c2ccccn2)CC1	BAZ2B block inconclusive, JMJD2A Tudor inconclusive, G9a block 45µM
O=C(CSc1ccc(Cl)cc1)NCc1ccco1	Sfp PPTase inh 89µM (no result: G9a block)
COc1ccccc1N=c1sc2ccccc2n1C	Sfp PPTase inh 56µM (no result: L3MBTL1 block)
NC(=S)N/N=C/c1cccc(O)c1O	L3MBTL1 block 28.2µM, BAZ2B block 8.91µM, JMJD2A Tudor 28.2µM, G9a block inconclusive
CC(=O)Nc1ccc(S(=O)(=O)Nc2ccc(N3CCOCC3)cc2)cc1	none (no result: L3MBTL1 block)
CCOC(=O)CC(=O)c1[nH]c(C)c(C(=O)OCC)c1C	BAZ2B block 79µM
CC(=O)c1cccc(NC(=O)c2c(-c3ccccc3)c(-c3ccccc3)nn(C)c2=O)c1	none (no result: L3MBTL1 block, Sfp PPTase inh)
Cc1ccc(C(=O)NC(=S)NNC(=O)CC#N)cc1	JMJD2A Tudor inconclusive, G9a block 8.9µM
CCCCNc1c(-c2ccc(SC(C)CC)cc2)nc2cnccn12 (configuration not stated)	JMJD2A Tudor 56µM (no result: BAZ2B block, Sfp PPTase inh, G9a block)
CCCCc1cc(=O)oc2c(CN(C)C)c(O)c(Cl)cc12	Sfp PPTase inh inconclusive, JMJD2A Tudor 16µM
O=C1OC(c2ccccc2)=C/C1=C/N1CCOCC1	Sfp PPTase inh 20µM, G9a block 8.9µM
CCCCNC(=S)NC(C)(C)CO	G9a block 11µM
C/C(N)=C(/C#N)C(=O)CSc1nc2ccccc2c(=O)n1Cc1ccc(F)cc1	L3MBTL1 block inconclusive, BAZ2B block inconclusive, Sfp PPTase inh 71µM
CCc1ccc(CN(C)CC(=O)Nc2ccccc2[N+](=O)[O-])cc1	BAZ2B block inconclusive, JMJD2A Tudor inconclusive, G9a block 79µM
CCCCCCCCOc1ccccc1C(=O)Nc1ccc(C(=O)OCC[N+](C)(CC)CC)cc1	Sfp PPTase inh 40µM (no result: L3MBTL1 block, BAZ2B block, JMJD2A Tudor, HP1b chromo inh)
O=C(CC1C(=O)NCCN1Cc1ccccc1C(F)(F)F)NCCn1cccn1 (configuration not stated)	G9a block 35µM
COc1ccc2[nH]c(=O)c(CN(Cc3cccnc3)Cc3nnnn3CC3CCCO3)cc2c1 (configuration not stated)	Sfp PPTase inh 79µM (no result: L3MBTL1 block, G9a block)
CCOc1ccc(-c2csc(-c3nc(-c4ccc(Br)s4)cs3)n2)cc1	none (no result: L3MBTL1 block, Sfp PPTase inh)
CCOC(=O)c1ccc(N2Cc3ccccc3C2=NC(=O)c2ccncc2)cc1	G9a block inconclusive (no result: L3MBTL1 block)
CC(=O)Nc1cccc(C(=O)N/N=C/c2cccnc2)c1	JMJD2A Tudor 45µM
CCCCCC(=O)NNC(=O)Cc1ccc([N+](=O)[O-])cc1	none (no result: L3MBTL1 block)
N#CC1=C2Nc3ccccc3N2C(=O)NC1(c1ccccc1)C(F)(F)F (configuration not stated)	JMJD2A Tudor 56.2µM, HP1b chromo inh inconclusive (no result: L3MBTL1 block)
C=CCOc1c(Br)cc(CNn2c(C)n[nH]c2=S)cc1OCC	JMJD2A Tudor inconclusive, G9a block 15.8µM
Cc1cccc(Nc2ncnc3c2cnn3Cc2ccccc2)c1	BAZ2B block inconclusive, JMJD2A Tudor inconclusive, G9a block 50.1µM
CCCCOc1ccc(S(=O)(=O)n2nc(C)c(S(=O)(=O)N3CCC(C)CC3)c2C)cc1	none (no result: L3MBTL1 block, Sfp PPTase inh)
COc1ccc(CCNC(=O)CSC2=NS(=O)(=O)c3cc(Cl)ccc3N2)cc1OC	none (no result: Sfp PPTase inh)
O=S(=O)(Nc1cccnc1)c1cccc(Cl)c1	none (no result: L3MBTL1 block)

From PubChem
